Only some compounds are listed: those with a hit (about 9.2% of all), similar ones and a draw of the others.
SMN2 splice up: qHTS Assay for Enhancers of SMN2 Splice Variant Expression. Potency, µM (top dose mostly 46.1 µM), actives largely listed as activators. actives 2.8% (n = 210,000). HEK293 SMN2-luciferase splicing reporter, luminescence, 30-36 h; also: nearly all actives have a fitted effect of over 55% in size
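qHTS luciferase splicing reporter: luminescence rises when SMN2 exon 7 is included in transfected HEK293 cells. Compound exposure lasted 30-36 h at 37C, with 4.5 mM final sodium butyrate as control, followed by a ONE-Glo read.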
Rab9 prom act: qHTS Assay for Rab9 Promoter Activators; actives 2.8% (n = 320,000); AID 485297, 2010; Huh7 Rab9 promoter-luciferase reporter, luminescence, 24 h; Potency, µM (series often up to 9.22 µM), hits mostly activators; also: nearly all actives have a fitted effect of over 60% in size
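Huh7 cells stably carrying a Rab9 promoter-luciferase reporter, 1500 cells per well in OP-MEM I with 10% FBS, treated with compound 24 hours at 37C. Luciferase activity read by luminescence after 10 minutes with Amplite reagent.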
ELG1 genotoxic: qHTS screen for small molecules that induce genotoxicity in human embryonic kidney (HEK293T) cells expressing luciferase-tagged ELG1; Potency, µM (highest dose often 46 µM), most hits filed as activators; HEK293T ELG1-luciferase reporter, luminescence, 16 h; actives 1.3% (n = 330,000); also: nearly all actives have a fitted effect of over 60% in size
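DMSO vehicle served as control against compound-treated ELG1-luciferase HEK293T cells; exposure lasted 16 hr at 37 °C and 5% CO2, followed by ONE-Glo luminescence detection after 30 min.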
NPC1 prom act: qHTS Assay for NPC1 Promoter Activators. AID 485313, 2010. Potency, µM (series often up to 9.22 µM), actives largely listed as activators. Huh7 NPC1 promoter luciferase reporter, 24 h. actives 2.4% (n = 320,000); also: nearly all actives have a fitted effect of over 60% in size
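Luminescence from an NPC1 promoter-driven luciferase reporter in stably transfected Huh7 cells was measured after 24 h compound treatment at 37 °C, followed by 10 min ambient incubation with luciferase detection reagent.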
ELG1 DNA repair: qHTS screen for small molecules that inhibit ELG1-dependent DNA repair in human embryonic kidney (HEK293T) cells expressing luciferase-tagged ELG1. HEK293T ELG1-luciferase reporter, luminescence, 16 h; DNA damage induced by 5-fluorouridine. Potency, µM (titrated, usually from 46.1 µM), hits mostly inhibitors. actives 2.3% (n = 330,000); also: nearly all actives have a fitted effect of over 55% in size
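Quantitative HTS, concentration-response format. 2,000 cells/well co-treated with 5-fluorouridine and compound, 16 hr in 5% CO2 at 37 °C; ONE-Glo luminescence read after 30 min.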
FLuc modulator: qHTS profiling assay for firefly luciferase inhibitor/activator using purifed enzyme and Km concentrations of substrates (counterscreen for miR-21 project). Potency, µM (titrated, usually from 57.5 µM), most hits filed as inhibitors. Luciferin 4-monooxygenase (Photinus pyralis), P08659. purified FLuc, Km substrates, luminescence inhibition. actives 6.9% (n = 360,000); also: nearly all actives have a fitted effect of over 55% in size
Target sequence (P08659 whole entry, looked up): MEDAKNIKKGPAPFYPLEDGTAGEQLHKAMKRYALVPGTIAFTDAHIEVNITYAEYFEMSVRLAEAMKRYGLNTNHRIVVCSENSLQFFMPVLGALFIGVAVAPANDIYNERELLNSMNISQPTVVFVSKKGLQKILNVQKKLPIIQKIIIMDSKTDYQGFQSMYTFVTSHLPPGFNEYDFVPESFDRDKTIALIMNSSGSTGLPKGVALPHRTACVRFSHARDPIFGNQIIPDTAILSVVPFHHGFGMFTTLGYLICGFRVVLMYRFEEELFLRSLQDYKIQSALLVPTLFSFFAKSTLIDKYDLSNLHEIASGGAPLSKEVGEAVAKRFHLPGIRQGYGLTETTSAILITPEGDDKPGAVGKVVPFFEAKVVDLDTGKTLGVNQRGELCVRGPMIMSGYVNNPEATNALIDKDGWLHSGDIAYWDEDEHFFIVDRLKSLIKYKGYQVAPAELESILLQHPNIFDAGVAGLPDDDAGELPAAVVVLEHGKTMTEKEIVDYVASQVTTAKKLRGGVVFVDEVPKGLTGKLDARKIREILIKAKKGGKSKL
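Biochemical qHTS of compounds, final roughly 60 µM downward over six points, against 10 nM purified firefly luciferase using Km concentrations of substrates (10 uM D-luciferin, 10 uM ATP) in Tris acetate pH 7.5 buffer; luminescence output.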
Numbers stand for hits; n = inactive; u = inconclusive; x = no result shown; [ ] = another dose, or the depositor's remark. Calls follow the shape of the dose curve; as a rule, active = well fitted curve in the direction sought with a large enough effect; inconclusive = small, poorly fitted or top-dose-only effect, or another doubt; inactive = no such curve, though single readings can be large; an effect the other way counts as inactive or inconclusive.

SMILES	SMN2 splice up	Rab9 prom act	ELG1 genotoxic	NPC1 prom act	ELG1 DNA repair	FLuc modulator
N/C(=N\OC(=O)Cc1cccs1)c1ccc(Cl)cc1	x	n	u	n	u	13µM
CCOc1cc(/C=C2/C(=N)N3C(=NC2=O)SN=C3S(=O)(=O)CC)ccc1OC(=O)c1ccco1	x	n	n	n	n	n
Cc1c(/C=C/C(=O)c2ccc(O)cc2)cnn1C	u	u	21µM	u	u	11µM
O=C(Nc1ccc(Cl)cc1)c1ccc(-c2ccccn2)s1	x	2.8µM	n	1.6µM	u	u
Cc1ccc(S(=O)(=O)N(C)CC(=O)NNC(=O)CCNS(=O)(=O)c2cccc(C)c2)cc1	x	x	n	x	n	x
O=C(Oc1ccc2c(c1)OCC2=O)c1ccccc1	n	n	n	n	n	27µM
COc1ccc(NC(=O)N2CCc3nc(-c4ccc(OC)cc4C)c4c(c3C2)CO[C@@H](c2ccccc2)C4)cc1	n[9.22 µM]	x	x	x	x	x
Nn1c(Nc2ccccc2)nc2ccccc21	u	4µM	u	2.8µM	u	11µM
O=C(N/N=C/c1cccc(Oc2ccccc2)c1)c1cccc(Br)c1	n	n	n	n	u	u
CCc1ccc(-n2nc3cc(C)c(NC(=O)c4cccc5ccccc45)cc3n2)cc1	n	x	x	x	x	u
O=[N+]([O-])c1nn(-c2ccc3c(c2)OCCO3)n(O)c1=NCCC1=CCCCC1	u	3.55µM	u	u	u	u
CCc1ccc2nc(N(CCCN(C)C)C(=O)c3ccc(C(=O)c4ccccc4)cc3)sc2c1	x	n	n	u	n	n
COc1ccc(N=CC2=C(O)CC(C)(C)CC2=O)cc1	n	n	u	n	u	19µM
CC1(C)Cc2c(sc3nc(-c4cc5ccccc5o4)n(N)c(=O)c23)CO1	11µM	2.8µM	n	3.2µM	u	6µM
O=C(N[C@@H]1CCC(=O)N(CC[C@H](Sc2ccc(Br)cc2)c2ccccc2)CC1)OCc1ccccc1	x	n	n	n	u	n
CC(=O)NCc1ccc(-c2nc3ccccc3s2)cc1	14.1µM	0.631µM	u	2.24µM	u	3.01µM
COc1cccc2cc(-c3nc4ccccc4o3)c(=O)oc12	n	n	20.6µM	n	u	2.69µM
COc1cccc(C2CC(=O)Nc3cc4c(cc32)OCCO4)c1OC(C)C (stereo not given)	n	n	n	n	u	n
COc1ccc(CN(C(=O)CSc2nnc(-c3c[nH]c4ccccc34)o2)c2ccc(F)cc2)cc1OC	n	n	n	n	5.2µM	u
O=C(N/N=C/c1cccnc1)c1ccc([N+](=O)[O-])cc1Cl	x	n	n	n	n	u
C(=N\Nc1nc2ccccc2[nH]1)/c1ccc2ncccc2c1	x	0.79µM	n	1.4µM	u	2.1µM
CCN1C(=O)c2ccc(-c3nc4ccccc4c(=O)o3)cc2C1=O	x	n	n	n	n	n
O=C(/C=C/c1cccs1)Nc1cccnc1	18µM	2.8µM	u	u	u	5.4µM
CCOC(=O)C(=O)Nc1ccc(F)cc1	n	n	n	n	u	n
CCOc1cccc(C(=O)NC(=S)Nc2cccnc2)c1	n	n	n	n	u	u
SMILES	SMN2 splice up	Rab9 prom act	ELG1 genotoxic	NPC1 prom act	ELG1 DNA repair	FLuc modulator
COc1cccc(-c2cc(C(=O)NCC3CCCO3)c3cc(C)cc(C)c3n2)c1 (stereo not given)	x	n	n	n	n	1.9µM
Cc1ccc(-c2nc(SCC(=O)NCC3CCCO3)c3c(=O)n(C)c(=O)n(C)c3n2)cc1 (stereo not given)	x	x	x	x	x	n
Cc1ccc(NCCC(=O)c2cccs2)cc1	n	2.82µM	u	u	u	21.3µM
O=C(O)c1ccc(N2C(=O)CC(N3C(=O)/C(=C/c4ccc(Cl)cc4)SC3=S)C2=O)cc1 (stereo not given)	x	n	n	n	n	16.9µM
O=C(COC(=O)c1ccc2[nH]c3c(c2c1)CCCC3)Nc1ccccc1Cl	x	n	u	n	u	n
O=C(N/N=C/c1cc([N+](=O)[O-])ccc1O)c1cccc(N2CCCC2=O)c1	x	n	n	n	12µM	n
O=C(NCCCN1CCOCC1)c1cc(-c2ccc(F)cc2)nc2ccccc12	x	n	n	n	n	u
Cc1noc(NS(=O)(=O)c2ccc(NC(=O)c3ccc(Br)cc3)cc2)c1C	n	x	x	x	x	21.3µM
CCN(CC)S(=O)(=O)c1ccc(N2CCOCC2)c(NC(=O)c2c3c(nc4ccccc24)CCC3)c1	n[1.84 µM]	n	n	n	13µM	n
CCOc1ccc(C2C(=O)N(C3CCCCC3)CC(=O)N2Cc2ccc(F)cc2)cc1OC (stereo not given)	x	x	x	x	x	n
O=C(Nc1ccc2nn(-c3ccccc3)nc2c1)c1cccs1	u	3.5µM	u	u	u	n[2.3 µM]
O=C(/C=C/c1cccc([N+](=O)[O-])c1)N1CCOCC1	n	n	n	n	n	n
